Where “and” joins values, the source holds several entries; their conditions need not be identical. Identical values can stand only once. Records with an inconclusive call do not appear. A call without a number means that no potency is given here. A structure can be active in one record and inactive in another. Calls of active or inactive are those of the source. Unless noted, calls follow the shape of the full dose curve.
Test system: not listed separately
Test: qHTS assay to identify small molecule antagonists of the estrogen related receptor signaling pathway with the pleiotropic PPARgamma coactivator (PGC) from Tox21 10K library (AID 1224841; call rule not given here; also: actives are mostly falling curves and most rising ones were filed inactive; nearly all actives have a fitted effect of over 50% in size)
Conditions: PGC/ERR reporter cell line, ONE-Glo luciferase, 18 h; series mostly up to 92.4 µM
Procedure, shortened: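 Luminescence (One-Glo, 30 min at room temperature) after 18 h compound treatment at 37 C of PGC/ERR reporter cells plated at 2,000 cells/well and settled 6 h beforehand.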
Potency is read from the fitted curve at half-maximal effect.

SMILES | Potency
COC(C)COC(C)COC(C)CO (stereo unspecified) | inactive
CCC(C)c1ccccc1O (stereo unspecified) | inactive
O=C(c1ccccc1)c1ccccc1O | inactive
CC1=CC2C3CC(C=C3C)C2C1 (stereo unspecified) | inactive
Nc1ncn([C@@H]2O[C@H](CO)[C@@H](O)[C@H]2O)c(=O)n1 | 2.73 µM (active) and 7.5 µM (active)
CCC(C)CO (stereo unspecified) | inactive
Cc1ccc2c(n1)Oc1ccc(C(C)C(=O)OCC(=O)N(C)C)cc1C2 (stereo unspecified) | inactive
O=C(/C=C/c1ccccc1)OCc1ccccc1 | inactive
C#C[C@]1(O)CC[C@H]2[C@@H]3CCc4cc(OC)ccc4[C@H]3CC[C@@]21C | inactive
CC(C(=O)O)c1cccc(C(=O)c2ccccc2)c1 (stereo unspecified) | inactive
Cc1c(OCC(F)(F)F)ccnc1CS(=O)c1nc2ccccc2[nH]1 (stereo unspecified) | inactive
Clc1nc(Cl)c(Cl)c(Cl)c1Cl | inactive
Cn1cnc([N+](=O)[O-])c1Sc1ncnc2nc[nH]c12 | inactive
O=C(Nc1ccc(Cl)cc1)Nc1ccc(Cl)c(Cl)c1 | 12.1 µM (active) and inactive
CC(C)Oc1ccc2c(=O)c(-c3ccccc3)coc2c1 | inactive
CCCCC/C=C/C=C/C=O | inactive and 54.5 µM (active)
Cc1cccc(C(=O)O)c1 | inactive
CCCCC(CC)COCC1CO1 (stereo unspecified) | inactive
O=C(COc1ccc(Cl)cc1)N1CCN(Cc2ccc3c(c2)OCO3)CC1 | 43.3 µM (active)
O=[N+]([O-])c1ccc2c(c1)Cc1ccccc1-2 | inactive
CC(C)OB(OC(C)C)OC(C)C | inactive
CC(CCC(=O)O)(c1ccc(O)cc1)c1ccc(O)cc1 | inactive
CCCCc1oc2ccccc2c1C(=O)c1cc(I)c(OCCN(CC)CC)c(I)c1 | inactive
CC(=O)C1(C)CC2=C(CCCC2(C)C)CC1C (stereo unspecified) | inactive
CCOC(=O)C(C#N)=C(c1ccccc1)c1ccccc1 | inactive
C[C@]12CC[C@H]3[C@@H](CCC4=CC(=O)CC[C@@]43C)[C@@H]1CC[C@@H]2C(=O)CO | inactive
C=C(C)C(=O)OCCOC(=O)C(=C)C | inactive

Test system: not listed separately
Test: qHTS assay to identify small molecule agonists of the estrogen related receptor signaling pathway with the pleiotropic PPARgamma coactivator (PGC) from Tox21 10K library (AID 1224842; active = well fitted activation curve with a large enough effect in the repeat runs; also: nearly all actives have a fitted effect of over 15% in size)
Conditions: PGC/ERR reporter cell line, luciferase ONE-Glo, 18 h; series mostly up to 92.4 µM
Procedure, shortened: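 PGC/ERR reporter cells (NTP line) were seeded 2,000 per well, rested 6 h at 37 C/5% CO2, then pin-dosed with compounds in DMSO for 18 h at 37 C; luciferase read by One-Glo luminescence after 30 min at room temperature.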

SMILES | Potency
COC(C)COC(C)COC(C)CO (stereo unspecified) | inactive
CCC(C)c1ccccc1O (stereo unspecified) | inactive
O=C(c1ccccc1)c1ccccc1O | inactive
CC1=CC2C3CC(C=C3C)C2C1 (stereo unspecified) | inactive
Nc1ncn([C@@H]2O[C@H](CO)[C@@H](O)[C@H]2O)c(=O)n1 | inactive
CCC(C)CO (stereo unspecified) | inactive
Cc1ccc2c(n1)Oc1ccc(C(C)C(=O)OCC(=O)N(C)C)cc1C2 (stereo unspecified) | inactive
CC(C(=O)O)c1cccc(C(=O)c2ccccc2)c1 (stereo unspecified) | inactive
Clc1nc(Cl)c(Cl)c(Cl)c1Cl | inactive
Cn1cnc([N+](=O)[O-])c1Sc1ncnc2nc[nH]c12 | 24.2 µM (active) and inactive
O=C(Nc1ccc(Cl)cc1)Nc1ccc(Cl)c(Cl)c1 | inactive
CC(C)Oc1ccc2c(=O)c(-c3ccccc3)coc2c1 | 2.66 µM (active) and 2.98 µM (active)
CCCCC/C=C/C=C/C=O | inactive
Cc1cccc(C(=O)O)c1 | inactive
CCCCC(CC)COCC1CO1 (stereo unspecified) | inactive
O=C(COc1ccc(Cl)cc1)N1CCN(Cc2ccc3c(c2)OCO3)CC1 | inactive
CC(C)OB(OC(C)C)OC(C)C | inactive
CC(CCC(=O)O)(c1ccc(O)cc1)c1ccc(O)cc1 | inactive
CCCCc1oc2ccccc2c1C(=O)c1cc(I)c(OCCN(CC)CC)c(I)c1 | inactive
CC(=O)C1(C)CC2=C(CCCC2(C)C)CC1C (stereo unspecified) | inactive
CCOC(=O)C(C#N)=C(c1ccccc1)c1ccccc1 | inactive
C[C@]12CC[C@H]3[C@@H](CCC4=CC(=O)CC[C@@]43C)[C@@H]1CC[C@@H]2C(=O)CO | inactive
C=C(C)C(=O)OCCOC(=O)C(=C)C | inactive

Target: Thyrotropin receptor (Homo sapiens) (UniProt P16473)
Sequence (P16473 whole entry, looked up): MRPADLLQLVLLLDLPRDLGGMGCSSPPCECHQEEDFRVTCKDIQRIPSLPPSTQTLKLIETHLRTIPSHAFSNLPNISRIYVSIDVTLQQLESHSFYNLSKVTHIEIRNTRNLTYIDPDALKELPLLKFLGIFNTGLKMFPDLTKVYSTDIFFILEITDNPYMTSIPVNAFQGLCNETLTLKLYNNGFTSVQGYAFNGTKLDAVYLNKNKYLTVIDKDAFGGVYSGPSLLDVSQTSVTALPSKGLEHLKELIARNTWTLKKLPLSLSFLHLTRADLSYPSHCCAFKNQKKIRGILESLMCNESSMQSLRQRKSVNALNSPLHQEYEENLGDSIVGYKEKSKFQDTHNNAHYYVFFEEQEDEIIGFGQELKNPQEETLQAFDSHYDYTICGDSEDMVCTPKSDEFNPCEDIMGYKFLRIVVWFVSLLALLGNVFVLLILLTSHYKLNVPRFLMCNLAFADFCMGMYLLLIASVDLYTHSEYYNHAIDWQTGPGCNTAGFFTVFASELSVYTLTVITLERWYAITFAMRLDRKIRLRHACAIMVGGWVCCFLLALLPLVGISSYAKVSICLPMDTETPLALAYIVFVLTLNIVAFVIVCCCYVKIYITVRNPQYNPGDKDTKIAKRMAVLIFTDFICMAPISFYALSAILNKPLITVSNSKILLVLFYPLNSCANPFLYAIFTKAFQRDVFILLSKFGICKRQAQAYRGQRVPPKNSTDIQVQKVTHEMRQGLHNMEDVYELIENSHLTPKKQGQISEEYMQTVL
Test: qHTS assay to identify small molecule agonists of the thyroid stimulating hormone receptor (TSHR) signaling pathway (AID 1224843); also: nearly all actives have a fitted effect of over 45% in size
Conditions: TSHR-HEK293 cells, cAMP HTRF, agonist mode, 30 min; series mostly up to 92.4 µM
Procedure, shortened: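 Compounds are titrated over 15 concentrations, in triplicate, onto TSHR-HEK293 cells seeded at 800/well. Plates sit 30 min at room temperature before cAMP-d2 and anti-cAMP cryptate are added; signal is read after a further hour.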

SMILES | Potency
COC(C)COC(C)COC(C)CO (stereo unspecified) | inactive
CCC(C)c1ccccc1O (stereo unspecified) | inactive
O=C(c1ccccc1)c1ccccc1O | inactive
Brc1cc(Oc2cc(Br)c(Br)c(Br)c2Br)c(Br)c(Br)c1Br | inactive
CC1=CC2C3CC(C=C3C)C2C1 (stereo unspecified) | inactive
Nc1ncn([C@@H]2O[C@H](CO)[C@@H](O)[C@H]2O)c(=O)n1 | inactive
OC(CCl)CCl | inactive
CCC(C)CO (stereo unspecified) | inactive
Cc1ccc2c(n1)Oc1ccc(C(C)C(=O)OCC(=O)N(C)C)cc1C2 (stereo unspecified) | inactive
C#C[C@]1(O)CC[C@H]2[C@@H]3CCc4cc(OC)ccc4[C@H]3CC[C@@]21C | 19.3 µM (active)
Cc1cccc(N(C)C(=S)Oc2ccc3ccccc3c2)c1 | inactive
CC(C(=O)O)c1cccc(C(=O)c2ccccc2)c1 (stereo unspecified) | inactive
Cc1c(OCC(F)(F)F)ccnc1CS(=O)c1nc2ccccc2[nH]1 (stereo unspecified) | inactive
Clc1nc(Cl)c(Cl)c(Cl)c1Cl | inactive
Cn1cnc([N+](=O)[O-])c1Sc1ncnc2nc[nH]c12 | inactive
O=C(Nc1ccc(Cl)cc1)Nc1ccc(Cl)c(Cl)c1 | inactive

SMILES | Potency
OC1CCCCCCCCCCC1 | inactive
OC[C@H]1O[C@@H]2O[C@H]3[C@H](O)[C@@H](O)[C@@H](O[C@H]4[C@H](O)[C@@H](O)[C@@H](O[C@H]5[C@H](O)[C@@H](O)[C@@H](O[C@H]6[C@H](O)[C@@H](O)[C@@H](O[C@H]7[C@H](O)[C@@H](O)[C@@H](O[C@H]8[C@H](O)[C@@H](O)[C@@H](O[C@H]1[C@H](O)[C@H]2O)O[C@@H]8CO)O[C@@H]7CO)O[C@@H]6CO)O[C@@H]5CO)O[C@@H]4CO)O[C@@H]3CO | inactive
CC(C)Oc1ccc2c(=O)c(-c3ccccc3)coc2c1 | inactive
Cc1ccc(C)c(O)c1C | inactive
CCCCC/C=C/C=C/C=O | inactive
c1ccncc1 | inactive
Cc1cccc(C(=O)O)c1 | inactive
CCCCC(CC)COCC1CO1 (stereo unspecified) | inactive
O=C(COc1ccc(Cl)cc1)N1CCN(Cc2ccc3c(c2)OCO3)CC1 | inactive
O=[N+]([O-])c1ccc2c(c1)Cc1ccccc1-2 | inactive
CC(CCC(=O)O)(c1ccc(O)cc1)c1ccc(O)cc1 | inactive
CCCCc1oc2ccccc2c1C(=O)c1cc(I)c(OCCN(CC)CC)c(I)c1 | inactive
CC(=O)C1(C)CC2=C(CCCC2(C)C)CC1C (stereo unspecified) | inactive
CCOC(=O)C(C#N)=C(c1ccccc1)c1ccccc1 | inactive
C=C(C)C(=O)OCCOC(=O)C(=C)C | inactive

From PubChem BioAssay (Tox21)
